Laboratory results: PubChem BioAssay
Records with an inconclusive call do not appear. Calls of active or inactive are those of the source. Unless noted, cut-off not given; nearly all actives show AC50 up to about 26 µM.

How the values were obtained:
[1] = viability loss in pontine glioma line – cell-based, SU-DIPG-XIII, MIPE5.0, CellTiter-Glo, qHTS, dose response (AID 1347064; cut-off not given, nearly all actives have AC50 up to about 23 µM;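 on AC50: cells exposed to compound for 48 hours before the viability read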); details: CellTiter-Glo ATP luminescence
[2] = viability loss in pontine glioma line – cell-based, SU-DIPG-XXV, MIPE5.0, CellTiter-Glo, qHTS, dose response (AID 1347065); details: CellTiter-Glo ATP luminescence;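 further: cells exposed to compound for 48 hours before ATP readout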
[3] = JHH-DIPG-1 glioma cell viability, MIPE5.0 library, CellTiter-Glo luminescence, qHTS (AID 1347067); details: JHH-DIPG-1 glioma viability, CellTiter-Glo ATP luminescence;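 further: cells exposed to compound for 48 hours before readout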
[4] = growth inhibition of DIPG cells – cell-based, MIPE5.0 library, qHTS (AID 1347068; cut-off not given, nearly all actives have IC50 up to about 30 µM;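 on IC50: cells exposed to compound for 48 hours before viability readout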); details: SU-DIPG-XXV viability
[5] = viability loss with induced miR-34 in A549 – imaging, A549 dox-inducible miR-34, nuclei and caspase counts, primary screen (AID 1347080;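 active means compounds whose cell count with miR-34 switched on is under 0.7 times the count with it off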); details: A549 miR-34 inducible, Hoechst nuclei count, 48 h
[6] = MELAS cybrid and Rieske KO viability enhancers – cell-based, MELAS cybrids, Rieske KO mouse fibroblasts, CellTiter-Glo, primary screen (AID 1508586;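 active means mean z-score across replicates of 1.96 or higher in either the MELAS or the Rieske mutant cell line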;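 further: z relative to plate mean and SD of compound and empty wells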); details: low glucose

CC1(C)CCC2(CC1)N[C@@H](C(=O)N[C@@H]1CC[C@@H](C(N)=O)OC1)[C@H](c1ccnc(Cl)c1F)[C@]21C(=O)Nc2cc(Cl)ccc21
active: AC50 [1] 16 µM | AC50 [2] 16 µM | AC50 [3] 20.1 µM
inactive: outcome [4]

CC1(C(=O)O)CCC2(C)CCC3(C)C(=CC(=O)C4C5(C)CCC(OC6OC(C(=O)O)C(O)C(O)C6OC6OC(C(=O)O)C(O)C(O)C6O)C(C)(C)C5CCC43C)C2C1 (stereo not drawn)
inactive: outcome [1] | outcome [2] | outcome [3] | outcome [4]

CCN1C(=O)CNc2ncc(-c3ccc(-c4ncn[nH]4)nc3C)nc21
active: AC50 [1] 4.17 µM | AC50 [2] 1.48 µM | AC50 [3] 5.9 µM | IC50 [4] 8.33 µM

CCS(=O)(=O)N1CCN(c2ccc(Nc3ncc(C(N)=O)c(NC4CC4)n3)cc2)CC1
active: AC50 [1] 16.6 µM | AC50 [2] 11.8 µM | AC50 [3] 14.8 µM | IC50 [4] 23.5 µM

Nc1nccc2c1ncn2[C@@H]1C=C(CO)[C@@H](O)[C@H]1O
inactive: outcome [1] | outcome [2] | outcome [3] | outcome [4]

C=CC(=O)Nc1cccc(Sc2nc(Nc3ccc(N4CCN(C)CC4)cc3)ncc2Cl)c1
0.935: z-score ([6]; Rieske KO mouse fibroblast survival, CellTiter-Glo 72 h)
inactive: fold change ([5]; stronger effect = lower value, cell number ratio, induced over uninduced) 0.881 | z-score ([6]; MELAS cybrid survival, CellTiter-Glo 48 h, stronger effect = higher value) -0.417
active: AC50 [1] 2.09 µM | AC50 [2] 1.48 µM | AC50 [3] 4.17 µM | IC50 [4] 1.66 µM
5660: cell count ([5]; measured here: total cells without miR-34 induction)
1.05: fold change ([5]; measured here: relative caspase fold change +Dox/-Dox)
4990: cell count ([5]; measured here: total cells with miR-34 induction, stronger effect = lower value)

CN[C@@H](C)C(=O)N[C@H](C(=O)N1CCC[C@H]1C(=O)Nc1snnc1-c1ccccc1)C1CCCCC1
inactive: outcome [1] | outcome [2] | outcome [3] | outcome [4]

OC(c1ccc(-c2ccc(CN3CCN(Cc4ccncc4)CC3)cc2)c(F)c1)(C(F)(F)F)C(F)(F)F
inactive: outcome [1] | outcome [2] | outcome [3] | outcome [4]

Cc1ccc(NC(=O)[C@H]2CCCN(C(=O)c3c(C)cccc3F)[C@H]2c2ccc(NC3CCCC3)cc2)cc1C(F)(F)F
inactive: outcome [1] | outcome [2] | outcome [3] | outcome [4]

Cc1cc(C(=O)Nc2cc(Oc3ccc4nc(NC(=O)C5CC5)cn4n3)ccc2C)n(C)n1
active: AC50 [1] 10.5 µM | AC50 [2] 5.9 µM

CONC(=O)Nc1ccc(-c2sc3c(c2CN(C)C)c(=O)n(-c2ccc(OC)nn2)c(=O)n3Cc2c(F)cccc2F)cc1
inactive: outcome [1] | outcome [2] | outcome [3]

Cc1cc(O)c(-c2ccc([C@@H](C)CN(C)C)cc2)c2c1[nH]c(=O)c1sccc12
active: AC50 [1] 0.417 µM | AC50 [2] 0.332 µM | AC50 [3] 0.417 µM | IC50 [4] 0.332 µM

O=C1OC(COc2ccccc2[N+](=O)[O-])CC1Cc1ccccc1 (stereo not drawn)
inactive: outcome [1] | outcome [2] | outcome [3] | outcome [4]

CCNCCc1ccc(CN(CC)c2cc(OC)ccc2[C@@H]2CCc3cc(O)ccc3C2)cc1
active: AC50 [1] 7.42 µM | AC50 [2] 8.33 µM | AC50 [3] 5.25 µM | IC50 [4] 3.32 µM

Cc1c(C(=O)Nc2ccc(Oc3ccnc4[nH]cc(-c5ccccc5)c34)c(F)c2)c(=O)n(-c2ccc(F)cc2)n1C
active: AC50 [1] 16.6 µM | AC50 [2] 5.25 µM | AC50 [3] 16.6 µM

NC(=O)c1cnc(N[C@@H]2CCCC[C@@H]2N)nc1Nc1cccc(-n2nccn2)c1
active: AC50 [1] 7.42 µM | AC50 [2] 5.25 µM | AC50 [3] 23.5 µM | IC50 [4] 18.6 µM

C=Cc1cc(O)cc2nc(-c3ccc(O)c(F)c3)oc12
inactive: outcome [1] | outcome [2] | outcome [3] | outcome [4]

COc1ncc(Nc2ncc([C@H](C)N3CCN(S(C)(=O)=O)CC3)cc2-c2nc(C)nc(N)n2)cc1F
active: AC50 [1] 0.525 µM | AC50 [2] 0.105 µM | AC50 [3] 1.18 µM

COc1ccc(-n2cnc3cc(C(=O)N4CCCCC4)ccc32)cc1
inactive: outcome [1] | outcome [2] | outcome [3] | outcome [4]

c1ccc(CNCc2ccc(CN3CCCNCCNCCCNCC3)cc2)nc1
inactive: outcome [1] | outcome [2] | outcome [3] | outcome [4]

O=C(NC[C@H](O)CN1CCc2ccccc2C1)c1ccnc(NC2CCC2)c1
inactive: outcome [1] | outcome [2] | outcome [4]
active: AC50 [3] 23.5 µM

NC(=S)N/N=C/c1ncccc1N
active: AC50 [1] 11.8 µM | AC50 [2] 16.6 µM | AC50 [3] 14.8 µM

Cc1ccc(S(=O)(=O)Nc2cc(C(F)(F)F)ccc2C(=O)Nc2nc(-c3ccccc3)cs2)cc1
active: AC50 [1] 4.17 µM | AC50 [2] 3.72 µM | AC50 [3] 3.32 µM | IC50 [4] 4.68 µM

CN1C(=O)N[C@H](Cc2c[nH]c3c(Cl)cccc23)C1=O
inactive: outcome [1] | outcome [2] | outcome [3]

CC(C)n1c(=O)cc(N[C@@H](C)c2ccccc2)[nH]c1=O
active: AC50 [1] 9.34 µM | AC50 [2] 10.5 µM | AC50 [3] 14.8 µM
inactive: outcome [4]

COC1(c2sc3c(N4CCOCC4)nc(-c4cnc(N)nc4)nc3c2C)COC1
active: AC50 [1] 0.661 µM | AC50 [2] 0.132 µM | AC50 [3] 0.525 µM | IC50 [4] 1.18 µM

O=C(NO)c1cnc(NC2(c3ccccc3)CC2)nc1
active: AC50 [1] 3.32 µM | AC50 [2] 2.95 µM | AC50 [3] 2.95 µM

CCS(=O)(=O)Nc1ccc(Oc2ccc(F)cc2F)c(-c2cn(C)c(=O)c3[nH]ccc23)c1
active: AC50 [1] 0.105 µM | AC50 [2] 2.95 µM | AC50 [3] 4.68 µM

CC(C)C(N)C(=O)OCC(CO)OCn1cnc2c(=O)[nH]c(N)nc21 (stereo not drawn)
inactive: outcome [1] | outcome [2] | outcome [3] | outcome [4]

C[C@@H](C(=O)Nc1ccc(Cl)cc1)C1CCC(c2ccnc3ccc(F)cc23)CC1 (stereo partly drawn)
inactive: outcome [1] | outcome [2] | outcome [3]

O=C(Cc1cccc(OC(F)(F)F)c1)Nc1ccc(CCCCc2nnc(NC(=O)Cc3ccccn3)s2)nn1
inactive: outcome [4]
active: AC50 [1] 13.2 µM | AC50 [2] 14.8 µM | AC50 [3] 20.9 µM

CN(C)c1cc(NC(=O)CNC(C)(C)C)c(O)c2c1C[C@H]1C[C@H]3[C@H](N(C)C)C(=O)C(C(N)=O)=C(O)[C@]3(O)C(=O)C1=C2O
inactive: outcome [1] | outcome [2] | outcome [3]
